# EPAC1 antag = blocks human EPAC1 exchange factor; AID 720709; O95398; Potency, µM (doses to about 115 µM), inactives show top-dose activity change, negative = inhibition, usual class: inhibitors; actives 0.14% (n = 360,000); EPAC1 GEF assay, Rap1b-BODIPY-GDP exchange fluorescence;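 also: plate controls were vehicle for no effect and positive control for full effect; nearly all actives have a fitted effect of over 50% in size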
# EPAC1 agonist = EPAC1 (human) agonism. O95398. Potency, µM (doses to about 154 µM), inactives show at the top dose activation, usual class: activators. EPAC1 agonist qHTS, biochemical assay; response scale: 100% = response to 6.5 mM cAMP. actives 0.073% (n = 360,000); also: nearly all actives have a fitted effect of over 60% in size
#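 EPAC1 100 nM, Rap1B–BODIPY-GDP 250 nM, unlabeled GDP 50 uM; compound titration; 5 min RT; kinetic read ex480/em540 at 5-min intervals ×30 min; data normalized to 6.5 mM cAMP agonist control.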
# EPAC2 agonist = EPAC2 (human) agonism; Q8WZA2; Potency, µM (doses to about 154 µM), inactives show at the top dose activation, actives largely listed as activators; actives 0.079% (n = 360,000); EPAC2 activation, biochemical qHTS; response scale: 100% = 6.5 mM cAMP response; also: nearly all actives have a fitted effect of over 50% in size
# Target sequence (Q8WZA2 whole entry, looked up): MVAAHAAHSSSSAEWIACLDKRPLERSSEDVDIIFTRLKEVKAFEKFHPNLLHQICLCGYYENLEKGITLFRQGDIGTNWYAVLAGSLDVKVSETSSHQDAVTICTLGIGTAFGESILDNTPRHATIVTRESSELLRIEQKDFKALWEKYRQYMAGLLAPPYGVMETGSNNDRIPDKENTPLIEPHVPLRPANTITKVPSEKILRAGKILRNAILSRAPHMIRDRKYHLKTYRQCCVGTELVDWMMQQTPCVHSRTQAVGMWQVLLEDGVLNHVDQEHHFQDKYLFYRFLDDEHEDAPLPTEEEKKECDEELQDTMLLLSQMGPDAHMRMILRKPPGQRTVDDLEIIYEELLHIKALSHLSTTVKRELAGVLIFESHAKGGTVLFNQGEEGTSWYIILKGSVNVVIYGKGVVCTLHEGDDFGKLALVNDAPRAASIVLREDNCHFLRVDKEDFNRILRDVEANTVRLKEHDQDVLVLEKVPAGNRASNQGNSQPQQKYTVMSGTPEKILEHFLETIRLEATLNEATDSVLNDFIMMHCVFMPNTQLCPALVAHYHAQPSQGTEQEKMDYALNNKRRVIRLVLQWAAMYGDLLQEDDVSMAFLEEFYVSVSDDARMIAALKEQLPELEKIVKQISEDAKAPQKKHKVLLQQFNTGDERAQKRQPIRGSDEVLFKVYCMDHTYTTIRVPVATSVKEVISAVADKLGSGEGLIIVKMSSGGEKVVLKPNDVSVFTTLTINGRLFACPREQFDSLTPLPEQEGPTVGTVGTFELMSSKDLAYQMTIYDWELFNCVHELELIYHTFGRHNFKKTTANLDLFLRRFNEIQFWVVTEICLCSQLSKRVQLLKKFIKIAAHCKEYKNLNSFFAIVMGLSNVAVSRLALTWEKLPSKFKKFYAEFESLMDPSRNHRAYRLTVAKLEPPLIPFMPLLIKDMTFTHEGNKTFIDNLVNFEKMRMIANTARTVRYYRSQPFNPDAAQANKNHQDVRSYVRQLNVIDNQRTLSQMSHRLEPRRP
#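 qHTS, titration series. 100 nM EPAC2 / 250 nM Rap1B-BODIPY-GDP / 50 uM GDP; RT; ex 480/em 540 nm, 5-min reads to 30 min. Norm. to 6.5 mM cAMP = activation.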
# EPAC2 antag = antagonists of human EPAC2. EPAC2 GEF exchange of Rap1B-BODIPY-GDP, fluorescence. Q8WZA2. actives 0.18% (n = 360,000). Potency, µM (top dose mostly 114 µM), for inactives: at the top dose activity, negative = inhibition, usual class: inhibitors; also: % is scaled to controls: 0 for no effect and ±100 for the full control effect; nearly all actives have a fitted effect of over 45% in size
# USP1 inh = USP1/UAF1 (human) deubiquitinase inhibition; Potency, µM (top dose mostly 57.1 µM), without a hit: top-dose activity change, negative = inhibition, hits mostly inhibitors; AID 743255; actives 0.23% (n = 390,000); recombinant USP1/UAF1, Ub-Rhodamine cleavage fluorescence; also: % is scaled to controls: 0 for no effect and ±100 for the full control effect; nearly all actives have a fitted effect of over 60% in size
#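 1 nM enzyme complex + cpd, 15 min RT; start with Ub-Rho 150nM final; kinetic fluorescence ex 480/em 540, 6 reads q60 s. Buffer 50mM HEPES pH 7.8, 0.5mM EDTA, 0.1 mg/ml BSA, 1mM TCEP, 0.01% Tween-20.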
# Active calls of the source: *; ? = inconclusive; · = no result shown; + = active, no number. An excerpt weighted towards active compounds, which were near 0.49% of everything screened. Calls follow the shape of the dose curve; as a rule, active = well fitted curve in the direction sought with a large enough effect; inconclusive = small, poorly fitted or top-dose-only effect, or another doubt; inactive = no such curve, though single readings can be large; an effect the other way counts as inactive or inconclusive. Potency is read from the fitted curve at half-maximal effect.
SMILES,EPAC1 antag,EPAC1 agonist,EPAC2 agonist,EPAC2 antag,USP1 inh
Cc1ccc(-n2nc3c(N4CCC(C(=O)NC5CCC(C)CC5)CC4)nnc(C)c3c2C)cc1 (stereo not drawn),·,·,·,·,-6.4%
COc1cc(CNC(=O)c2cnc3c(-c4cccc(C)c4)c(C)nn3c2C)cc(OC)c1OC,·,·,·,·,-9.4%
Cc1ccc(C(CCN(Cc2ccccc2)C(=O)c2ccco2)c2ccco2)cc1 (stereo not drawn),50.1µM*,0.2%,-2.5%,?,-18.6%
COCCCNc1ncnc2c1c(-c1ccccc1)cn2-c1ccc(C)c(Cl)c1,·,·,·,·,-3.8%
CC(C)(C)/C(O)=C/c1nc2ccccc2[nH]c1=O,-4.5%,2.5%,3.9%,-2.0%,-11.9%
CCCCC(=O)Nc1nnc(S(=O)(=O)N(C)Cc2ccc(Cl)cc2)s1,·,·,·,·,-8.5%
Cc1ccc(OCCn2cc(C(=O)C3CCCCC3)c3ccccc32)cc1,·,·,·,·,-10.4%
COc1ccc(N(C(=O)c2ccco2)S(=O)(=O)c2cc(OC)ccc2OC)cc1,-0.9%,6.2%,10µM*,-11.3%,-13.6%
Cc1nn(-c2ccc(N3CCCC3)nn2)c(C)c1CCC(=O)NCc1ccccc1F,·,·,·,·,1.9%
Nc1cc(-c2ccncc2)c[nH]c1=O,?,-3.5%,8.5%,1.0%,39.8µM*
Oc1ccc(NCc2ccc(OCc3ccccc3)cc2)cc1,?,9.4%,20.1%,-16.5%,3.16µM*
CC(C)Cc1csc(NC(=O)c2ccc(Cl)cc2)c1C(=O)O,17.8µM*,-10.7%,-4.1%,-1.3%,-10.0%
COc1cccc(NS(=O)(=O)c2ccc3c(c2)C2C=CCC2C(c2ccc(C(=O)O)cc2)N3)c1 (stereo not drawn),50.1µM*,-7.3%,-3.9%,3.2%,?
Cc1ccc(NS(=O)(=O)c2cc([N+](=O)[O-])ccc2NNC(=S)Nc2cccc(Cl)c2)c(C)c1,50.1µM*,-17.8%,-16.0%,50.1µM*,?
CCN1/C(=C/C(C)=O)Sc2ccc(OC)cc21,9.8%,2.3%,2.5%,-0.6%,-13.7%
N#CC(C#N)=Cc1cccn1-c1ccc(C(=O)O)cc1,-25.0%,-1.2%,6.4%,5.8%,-14.2%
COc1cc(S(=O)(=O)NCCc2c(C)[nH]c3ccccc23)c(C)cc1C,·,·,·,·,-30.8%
Cc1cc(/C=N/NC(N)=S)c(O)c(/C=N/NC(N)=S)c1,-12.9%,39.8µM*,?,25.0%,?
Cc1ccccc1C(=O)Nc1nc2c(s1)CC(C(C)(C)C)CC2 (stereo not drawn),·,·,·,·,-13.8%
O=C(O)c1ccc2c(c1)[C@@H]1C=CC[C@@H]1[C@H](c1ccccn1)N2,4.8%,8.2%,12.3%,0.8%,31.6µM*
O=C1C=CC(=O)c2c(O)c(CO)c(CO)c(O)c21,?,17.1%,8.8%,-1.1%,14.1µM*
Cc1cc(NC(=O)C(C)(C)C)cc(-c2nc3ncccc3o2)c1O,·,·,·,·,-14.7%
O=C(O)CSc1cc(NS(=O)(=O)c2ccc(Cl)cc2)c2ccccc2c1O,?,27.8%,?,79.4µM*,25.1µM*
COc1cc(Cl)cc2c1Sc1ccccc1/C2=C/CCN(C)C,-1.6%,0.4%,10.7%,-3.3%,-3.3%
CC1OC(CC(=O)O)CC2=C1C(=O)c1c(O)cccc1C2=O (stereo not drawn),?,-12.6%,8.7%,?,11.2µM*
SMILES,EPAC1 antag,EPAC1 agonist,EPAC2 agonist,EPAC2 antag,USP1 inh
COc1ccc(NC(=O)CSc2nc(-c3ccc(F)cc3)c3cccc(C)c3n2)cc1,·,·,·,·,16.8%
O=C1C(=O)c2ccccc2C(O)=C1c1ccccc1F,-11.1%,-4.6%,2.4%,-11.2%,5.2%
Cc1nc(-c2ccc(S(=O)(=O)N3CCN(c4cccc(Cl)c4)CC3)cc2)co1,·,·,·,·,-22.8%
COC(=O)C1=CN(Cc2cccs2)C=C(C(=O)OC)C1c1cccc(O)c1,0.6%,0.7%,-6.2%,50.1µM*,-13.7%
CCCN1C(=O)/C(=C\C=C2\N(CC)c3ccccc3C2(C)C)SC1=S,-8.7%,10.0%,-6.8%,9.1%,?
CC1=Nc2ccccc2/C1=C/c1sc(=S)n(-c2cccc(C(=O)O)c2)c1O,56.2µM*,-13.9%,3.5%,?,28.2µM*
Cc1cc(C)cc(N=Cc2ccc([N+](=O)[O-])s2)c1,?,-0.3%,6.5%,-3.5%,12.6µM*
COc1cccc(Cn2c(=O)n(CCc3ccccc3)c(=O)c3c2c2cc(OC)ccc2n3C)c1,·,·,·,·,-19.2%
Cc1cc(F)ccc1S(=O)(=O)Nc1ccc2c(c1)CCCN2C(=O)c1cccs1,·,·,·,·,-13.1%
CCCOc1ccc(Nc2cc(C)nc(C)n2)cc1,·,·,·,·,-16.4%
CSc1nc(N2CCOCC2)c2c3c(sc2n1)CCCC3,-9.8%,5.2%,2.7%,17.8µM*,-22.5%
CCN(CC)CC#CC(OC)(c1ccccc1)c1ccccc1,-14.7%,2.2%,5.7%,39.8µM*,-14.9%
O=c1c(/C=N/Nc2ccccc2)c(Sc2nnnn2-c2ccccc2)nc2ccccn12,5.4%,4.2%,-64.6%,49.4%,3.16µM*
Cn1cc(-c2cc3n(n2)CCC(=O)N3CCCC(=O)Nc2ccccc2Cl)c2ccccc21,·,·,·,·,-25.6%
CC(=O)N1CCc2c(sc(NC(=O)CS(=O)(=O)c3ccc(F)cc3)c2C(N)=O)C1,0.6%,126µM*,3.0%,5.1%,-28.1%
COc1cccc(NC(=O)c2csc3c2CCCC3)c1,155.4%,100µM*,12.5%,-8.7%,-6.7%
O=c1oc2c(CN3CCCCC3)c(O)ccc2cc1-c1nc2ccccc2[nH]1,14.5%,21.7%,29.6%,33.2%,28.2µM*
O=C(Nc1nc2ccccc2s1)c1cccc(S(=O)(=O)N2CCc3ccccc32)c1,-16.5%,13.9%,2.8%,-4.7%,-19.4%
S=c1[nH]nc(-c2cc(-c3ccccc3)n[nH]2)n1/N=C/c1ccc(Cl)c(Cl)c1,56.2µM*,63.1µM*,4.7%,?,2.8%
ON=C(c1ccccc1)c1ccc2c3c(cccc13)CC2,6.0%,4.3%,19.4%,14.1µM*,-27.9%
O=C(c1ccco1)N(CCC(c1ccccc1)c1ccco1)Cc1ccco1 (stereo not drawn),?,7.5%,-2.4%,-14.7%,?
COc1ccc(-c2cn3nc(N4CCC(C(=O)Nc5ccccc5OC)CC4)sc3n2)cc1,·,·,·,·,-30.1%
COc1ccccc1/C=C1\SC(=S)N(NS(=O)(=O)c2ccc(C)cc2)C1=O,79.4µM*,-4.2%,8.4%,?,-25.0%
COc1cccc(NC(=O)CN(C)C(=O)CNC(=O)c2ccc(Oc3ccccc3)cc2)c1,1.1%,63.1µM*,10.2%,4.5%,-21.3%
N#Cc1c(-c2ccc(F)cc2)cc(-c2ccccc2)nc1SCC(=O)NCC(=O)O,79.4µM*,9.2%,-4.6%,13.2%,-12.6%
CCS(=O)(=O)c1nc(S(=O)(=O)c2ccc(C)cc2)c(NCc2ccccc2Cl)s1,·,·,·,·,-1.9%

# Compound activity: PubChem, National Center for Advancing Translational Sciences (NCATS)
